Test results reported in PubChem BioAssay AID463173 (ICCB-Longwood Screening Facility, Harvard Medical School, 2010).
Out of some 52,000 compounds screened, about 4,300 (8.3%) were called active. This excerpt belongs to a sample that is enriched for actives. Unmarked numbers belong to inactive results. Rule as the data show it: active = survival mostly below about 52% (no sharp cut-off); inactive = mostly above about 56%.

Test system: DeltatarO mutant
Experiment: growth inhibition of S. aureus wild type versus tarO mutant, primary screen, teichoic acid synthesis inhibitors, RN4220, OD600 (AID 463173)
Settings: OD600, 18 h, active compounds read low, screened at 18.75 µg/mL (by protocol)

Which survival does the source give for `COc1ccc(NS(=O)(=O)c2ccc(-c3cnc(C4CC4)o3)cc2)cc1Cl` here?
The survival was 124%.

With `COc1ccc(CNC(=O)C(OC(=O)c2ccc(Cl)nc2)c2ccccn2)cc1` (stereo unspecified) as the molecule, how does the survival read?
The survival was 104%.

How did the survival turn out when `Cc1ccc(NC(=O)Cn2c(=O)ccc3cc(S(=O)(=O)N4CCC(C)CC4)ccc32)cc1Cl` was run?
Its survival is 74%.

Which survival does the source give for `COC(=O)c1ccc(Cl)cc1NC(=O)N1CCC(CN2CCCC2)CC1` here?
Its survival is 84%.

With `CCOC(=O)c1c(NC(=O)c2cc(-c3ccc(Br)cc3)on2)sc(C)c1C` as the molecule, how does the survival read?
The survival was 166%.

`CCCCOc1cccc(C(=O)Nc2cccc3ccc(C)nc23)c1` was tested. Which survival did it give?
Its survival is 75%.

With `CCN(CC)CCNC(=O)c1cc(-c2ccc(Br)s2)nc2ccccc12` as the molecule, how does the survival read?
Its survival is 28% (active).

How did the survival turn out when `O=C(NCc1cccn1Cc1ccccc1)Nc1cccc(C(F)(F)F)c1` was run?
Its survival is 54%.

For `CCC(C(=O)Nc1cccc(-c2nc3cccnc3s2)c1C)c1ccccc1` (stereo unspecified), which survival is on record?
Its survival is 92%.

`Cc1ccc(C)c(NC(=O)CSc2nc(=O)n(CCN(C)C)c3c2CCC3)c1` was tested. Which survival did it give?
Its survival is 79%.

With `CCOc1ccc(-c2csc(/C(C#N)=C/c3ccc(Br)cc3)n2)cc1` as the molecule, how does the survival read?
Its survival is 55%.

With `Cc1ccc(-c2nc(SCc3ccc(Br)cc3)n3[nH]c(=O)cc3n2)cc1` as the molecule, how does the survival read?
Its survival is 37% (active).

For `Cc1ccc(CCNC(=O)c2cc3c(s2)-c2ccccc2OC3)cc1`, which survival is on record?
Its survival is 82%.

How did the survival turn out when `C#CCOc1c(Br)cc(C2C(C(=O)OC)=C(C)NC3=C2C(=O)c2ccccc23)cc1OCC` (stereo unspecified) was run?
The survival was 62%.

`Cc1ccc(-n2nc3cc(C)c(NC(=O)Cc4ccc(Cl)cc4)cc3n2)cc1` was tested. Which survival did it give?
Its survival is 64%.

Which survival does the source give for `CCc1ccc2oc(C(=O)N(Cc3cccc(Cl)c3)Cc3ccco3)c(C)c2c1` here?
The survival was 53%.

Which survival does the source give for `Cc1ccc(C)c(N2CCN(C(=O)CN3C(=O)COc4ccc(S(=O)(=O)N5CCCC5)cc43)CC2)c1` here?
The survival was 85%.

With `CCCCOc1ccc(C(=O)N(Cc2ccc(C(C)C)cc2)C2CCS(=O)(=O)C2)cc1` (stereo unspecified) as the molecule, how does the survival read?
The survival was 22% (active).

How did the survival turn out when `COC(=O)c1ccc(Cn2c(SCc3ccccc3F)nc3ccncc32)cc1` was run?
Its survival is 42% (active).

How did the survival turn out when `Fc1ccc(-n2ncc3c(Nc4ccc5c(c4)OCCO5)ncnc32)cc1` was run?
Its survival is 97%.

How did the survival turn out when `CCc1cccc(NC(=O)c2ccc3c(=O)n4nc(Nc5ccccc5OC)sc4nc3c2)c1` was run?
Its survival is 74%.

`Cc1ccccc1N(C)S(=O)(=O)c1nnc(NC(=O)c2ccccc2F)s1` was tested. Which survival did it give?
The survival was 27% (active).

`Cc1noc(-c2ccc(NC(C)c3ccccc3)c([N+](=O)[O-])c2)n1` (stereo unspecified) was tested. Which survival did it give?
The survival was 70%.

For `CCOc1ccc(NC(=O)CSc2nnc3scc(-c4ccccc4)n23)cc1`, which survival is on record?
The survival was 17% (active).

Which survival does the source give for `COc1cc(OC)c(NS(=O)(=O)c2cc3c(cc2C)NC(=O)CO3)cc1Cl` here?
Its survival is 88%.

With `Cc1ccccc1NS(=O)(=O)c1ccc2[nH]cc(C(=O)NC3CCCCC3)c(=O)c2c1` as the molecule, how does the survival read?
Its survival is 85%.
